# Assay results as given in PubChem BioAssay (EPA / NIEHS).
# Results filed as inconclusive are left out. The source made the active and inactive calls. The calls were made as follows, unless noted: active = hit-call score of the fitted dose curve at least 0.9, where 1 is the maximum; inconclusive = response in the unintended direction; inactive = score below 0.9.
# Legend:
# [1] = TOX21_p53_BLA_p2_viability: Viability Assessment in the Tox21 HCT-116 p53 Agonism Beta-lactamase Assay, Phase 2 (AID 2283591);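 also: compound exposure lasted 16 h at 37 °C; actives lower the ATP signal meaning cytotoxicity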
# In short: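 Cytotoxicity readout: CellTiter-Glo ATP luminescence, 30 min at room temperature, after the beta-lactamase read. Cells were HCT116 exposed 16 h at 37C to compounds pin-transferred at 217-fold dilution from DMSO stocks.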
# [2] = biological target: Cellular tumor antigen p53 (Homo sapiens) (UniProt P04637); experiment: TOX21_p53_BLA_p2_ratio: Tox21 HCT-116 p53 Agonism Beta-lactamase Assay, Ratio, Phase 2 (AID 2283592)
# Chain of Cellular tumor antigen p53 (Homo sapiens) (P04637 whole entry, looked up): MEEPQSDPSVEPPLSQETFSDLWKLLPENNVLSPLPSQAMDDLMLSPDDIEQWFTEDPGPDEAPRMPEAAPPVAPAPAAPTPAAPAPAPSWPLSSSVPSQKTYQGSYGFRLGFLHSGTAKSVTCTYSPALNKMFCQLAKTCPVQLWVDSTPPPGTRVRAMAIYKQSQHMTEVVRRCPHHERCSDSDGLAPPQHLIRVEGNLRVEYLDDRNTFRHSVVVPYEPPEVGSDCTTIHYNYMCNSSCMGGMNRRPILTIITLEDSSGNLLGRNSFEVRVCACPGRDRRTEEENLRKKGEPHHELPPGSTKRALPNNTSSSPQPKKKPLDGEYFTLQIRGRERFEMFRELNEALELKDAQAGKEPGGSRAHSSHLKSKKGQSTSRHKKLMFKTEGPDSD
# In short: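 DMSO-normalized, positive-direction endpoint derived from the 460 nm/530 nm FRET ratio in HCT116 p53 beta-lactamase reporter cells exposed 16 h at 37C and loaded with CCF4-AM for 2 h.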
# [3] = TOX21_p53_BLA_p3_viability: Viability Assessment in the Tox21 HCT-116 p53 Agonism Beta-lactamase Assay, Phase 3 (AID 2283593);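 also: cells exposed to compound for 16 h before reading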
# In short: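 Cellular ATP was quantified by CellTiter-Glo luminescence, read after 30 min at room temperature. Beforehand, HCT116 cells (4000/well) received compound 5 h post-seeding, 217-fold diluted from DMSO, then incubated 16 h at 37C.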
# [4] = biological target: Cellular tumor antigen p53 (Homo sapiens) (UniProt P04637); experiment: TOX21_p53_BLA_p3_ratio: Tox21 HCT-116 p53 Agonism Beta-lactamase Assay, Ratio, Phase 3 (AID 2283596)
# In short: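 Cells were seeded at 4000/well, rested 5 h at 37C, then dosed with DMSO compound solutions (217-fold dilution) for 16 h. CCF4-AM substrate was loaded for 2 h at room temperature, and the 460/530 nm emission ratio was fitted for gain of signal versus DMSO.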
# [5] = TOX21_p53_BLA_p4_viability: Viability Assessment in the Tox21 HCT-116 p53 Agonism Beta-lactamase Assay, Phase 4 (AID 2283597);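 also: hits lower the luminescence signal meaning cytotoxicity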
# In short: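 In this multiplexed secondary endpoint, HCT116 cells (4000 per well, compound at 5 h, 16 h treatment) received CellTiter-Glo after the beta-lactamase read. Luminescence after 30 min RT reflects ATP, and falling signal marks cytotoxicity.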
# [6] = TOX21_p53_BLA_p5_viability: Viability Assessment in the Tox21 HCT-116 p53 Agonism Beta-lactamase Assay, Phase 5 (AID 2283600)
# In short: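 Here cell health was gauged by ATP levels in wells holding 4000 cells, each treated 16 h with DMSO-delivered compounds at 217-fold dilution; reduced luminescence marked toxicity.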
# [7] = biological target: Cellular tumor antigen p53 (Homo sapiens) (UniProt P04637); experiment: TOX21_p53_BLA_p4_ratio: Tox21 HCT-116 p53 Agonism Beta-lactamase Assay, Ratio, Phase 4 (AID 2283601)
# In short: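 Signal is the blue/green (460nm/530nm) ratio of cleaved versus uncleaved CCF4-AM substrate, read after 2 h substrate loading. Cells were HCT116 carrying the p53-responsive beta-lactamase reporter, dosed 16 h at 37C, 5% CO2; CellTiter-Glo measured in parallel.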
# [8] = ACEA_ER_AUC_viability: ACEA Biosciences xCELLigence Real-Time Cell Analysis on Estrogen Receptor Agonism for Viability (AID 2283782);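 also: hit means loss of impedance signal meaning reduced cell growth or viability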
# In short: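 Viability endpoint: reduced impedance area under the curve relative to DMSO, recorded by real-time electrode sensing over ~80 h of continuous exposure. Duplicate plates of T47D in hormone-depleted medium; eight concentrations, 1:4 dilutions, 100 uM maximum.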
# [9] = CCTE_Harrill_HTTr_Viability_MCF7: CCTE's 6-hour Cell Viability Assessment for the High-Throughput Transcriptomics (HTTr) Platform, in MCF-7 cells cultured in DMEM + 10% fetal bovine serum, Harrill Lab (AID 2284010; active = hit-call score of the fitted dose curve at least 0.9, where 1 is the maximum; inactive = score below 0.9)
# In short: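 Read-out is propidium iodide gain of signal by high-content imaging, reflecting membrane integrity loss. Measurements are taken 6 h after dosing, eight concentrations per chemical, with DMSO serving as baseline for bidirectional curve fitting.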
# [10] = CCTE_Harrill_HTTr_Apoptosis_MCF7: CCTE's 6-hour Apoptosis Assessment for the High-Throughput Transcriptomics (HTTr) Platform, in MCF-7 cells cultured in DMEM + 10% fetal bovine serum, Harrill Lab (AID 2284011; active = hit-call score of the fitted dose curve at least 0.9, where 1 is the maximum; inactive = score below 0.9)
# In short: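 Apoptosis in MCF-7 cells grown in DMEM with 10% fetal bovine serum was scored after a six hour exposure by high content imaging of caspase-3/7 activation (CellEvent Caspase 3/7 Green), with DMSO serving as negative control and baseline.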
# [11] = CCTE_Harrill_HTTr_CellCount_MCF7: CCTE's Cell Proliferation Assessment for the High-Throughput Transcriptomics (HTTr) Platform, Harrill Lab (AID 2284012);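 also: cells exposed to compound for six hours; intended direction is loss of nuclei count meaning fewer cells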
# In short: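 Cell count served as viability reporter: loss of Hoechst-stained nuclei, counted by high content imaging, marks decreased growth or survival. Exposure was 6 h in MCF-7 cells across eight concentrations, with DMSO as baseline.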
# [12] = CCTE_Deisenroth_DEVTOX-GLR_legacy_CellCount: (Legacy) Viability Assessment in CCTE's DevTox GLR-Endo Assay, Deisenroth Lab (AID 2284331; active = hit-call score of the fitted dose curve at least 0.9, where 1 is the maximum; inactive = score below 0.9); settings: actives raise or lower the signal
# In short: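 Human pluripotent RUES2-GLR cells differentiated 48 h with two 24-h-interval exposures, 10-point 1 nM–200 uM series, 0.2% DMSO. Fixed nuclei counted by high-content imaging (5 fields/well); bidirectional fit vs DMSO, n≥4.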
# [13] = system: SRY-box transcription factor 17 (SOX17) Protein Expression, Deisenroth Lab, SOX17 (gene 64321); experiment: CCTE_Deisenroth_DEVTOX-GLR_Endo_SOX17: CCTE's DevTox GLR-Endo Assay Evaluation of SRY-box transcription factor 17 (SOX17) Protein Expression, Deisenroth Lab (AID 2284413; active = hit-call score of the fitted dose curve at least 0.9, where 1 is the maximum; inactive = score below 0.9)
# In short: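 RUES2-GLR human pluripotent cells were seeded 24 h, then differentiated toward endoderm for 48 h with two chemical exposures 24 h apart (10-point series, 1 nM - 200 uM). Nuclei-stained fixed cells were imaged; endpoint is percent change in SOX17+ cells versus 0.2% DMSO.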
# [14] = system: Brachyury (BRA) Protein Expression, TBXT (gene 6862); experiment: CCTE_Deisenroth_DEVTOX-GLR_Endo_BRA: CCTE's DevTox GLR-Endo Assay Evaluation of Brachyury (BRA) Protein Expression, Deisenroth Lab (AID 2284417; active = hit-call score of the fitted dose curve at least 0.9, where 1 is the maximum; inactive = score below 0.9)
# In short: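 RUES2-GLR pluripotent cells differentiated 48 h with two chemical exposures 24 h apart, 10-point range 1 nM - 200 uM. Percentage of BRA+ cells per total count by high-content imaging, minus 0.2% DMSO control.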
# [15] = CCTE_Deisenroth_DEVTOX-GLR_Endo_CellCount: Viability Assessment in CCTE's DevTox GLR-Endo Assay, Deisenroth Lab (AID 2284420; active = hit-call score of the fitted dose curve at least 0.9, where 1 is the maximum; inactive = score below 0.9)
# In short: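 Measured 48 h after dosing: fluorescent nuclei counted by imaging in human RUES2-GLR cells under defined differentiation media, tested at 1 nM - 200 uM. Values are percent cell-count change relative to 0.2% DMSO.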
# [16] = system: SRY-box transcription factor 17 (SOX17) Protein Expression, Deisenroth Lab, SOX17 (gene 64321); experiment: CCTE_Deisenroth_DEVTOX-GLR_Pluri_SOX17: CCTE's DevTox GLR-Pluri Assay Evaluation of SRY-box transcription factor 17 (SOX17) Protein Expression, Deisenroth Lab (AID 2284427)
# In short: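 Using an inducible fluorescent SOX17 reporter in human pluripotent RUES2-GLR cells, compounds (1 nM - 200 uM) were given twice over 48 h differentiation. Percent SOX17+ cells minus DMSO control came from high-content image analysis.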
# [17] = system: Brachyury (BRA) Protein Expression, Deisenroth Lab, TBXT (gene 6862); experiment: CCTE_Deisenroth_DEVTOX-GLR_Pluri_BRA: CCTE's DevTox GLR-Pluri Assay Evaluation of Brachyury (BRA) Protein Expression, Deisenroth Lab (AID 2284429)
# In short: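 Percent BRA+ cells (BRA+ count over total cells) by high-content imaging of fixed RUES2-GLR cultures, corrected by 0.2% DMSO control. Cells received two doses over 48-hour differentiation, 1 nM–200 uM, n=4 experiments.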
# [18] = CCTE_Deisenroth_DEVTOX-GLR_Pluri_CellCount: Viability Assessment in CCTE's DevTox GLR-Pluri Assay Evaluation of Total Cell Counts, Deisenroth Lab (AID 2284430; active = hit-call score of the fitted dose curve at least 0.9, where 1 is the maximum; inactive = score below 0.9)
# In short: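 Cytotoxicity readout: fluorescent nuclei counts by high-content imaging, expressed as percent change relative to 0.2% DMSO. Human RUES2-GLR pluripotent line differentiated 48 h, dosed twice at 24-h intervals across 1 nM - 200 uM (10 points).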
# [19] = TOX21_PR_BLA_Followup_Agonist_viability: Viability Assessment in the Tox21 HEK293 Progesterone Receptor (PR) Agonism Beta-lactamase Follow-Up Assay (AID 2283935);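 also: signal loss means lower viability so actives are cytotoxic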
# In short: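 Cells were plated in medium with 2% charcoal-stripped FBS and rested 6 hr. Compounds in DMSO were then added for 16 hr at 37C, followed by the FRET substrate step and CellTiter-Glo luminescence after 30 min.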
# [20] = TOX21_PR_BLA_Followup_Antagonist_viability: Viability Assessment in the Tox21 HEK293 Progesterone Receptor (PR) Antagonism Beta-lactamase Follow-Up Assay (AID 2283936);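 also: cells exposed to compound with R5020 agonist for 16 h; hits lower the luminescence signal meaning cytotoxicity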
# In short: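 PR-UAS-bla HEK293T cells in medium with 2% charcoal-stripped FBS were treated with compounds plus R5020 for 16 hr at 37C. After the beta-lactamase read, CellTiter-Glo was added to the same wells and luminescence read after 30 min at room temperature.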
# [21] = biological target: PGR (gene 5241) (UniProt P06401); experiment: TOX21_PR_LUC_Followup_Antagonist: Tox21 HEK293 Progesterone Receptor (PR) Antagonism Luciferase Follow-Up Assay (AID 2283938);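 also: curve fitted upward as signal gain over DMSO baseline despite antagonist label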
# Chain of PGR (gene 5241) (P06401 whole entry, looked up): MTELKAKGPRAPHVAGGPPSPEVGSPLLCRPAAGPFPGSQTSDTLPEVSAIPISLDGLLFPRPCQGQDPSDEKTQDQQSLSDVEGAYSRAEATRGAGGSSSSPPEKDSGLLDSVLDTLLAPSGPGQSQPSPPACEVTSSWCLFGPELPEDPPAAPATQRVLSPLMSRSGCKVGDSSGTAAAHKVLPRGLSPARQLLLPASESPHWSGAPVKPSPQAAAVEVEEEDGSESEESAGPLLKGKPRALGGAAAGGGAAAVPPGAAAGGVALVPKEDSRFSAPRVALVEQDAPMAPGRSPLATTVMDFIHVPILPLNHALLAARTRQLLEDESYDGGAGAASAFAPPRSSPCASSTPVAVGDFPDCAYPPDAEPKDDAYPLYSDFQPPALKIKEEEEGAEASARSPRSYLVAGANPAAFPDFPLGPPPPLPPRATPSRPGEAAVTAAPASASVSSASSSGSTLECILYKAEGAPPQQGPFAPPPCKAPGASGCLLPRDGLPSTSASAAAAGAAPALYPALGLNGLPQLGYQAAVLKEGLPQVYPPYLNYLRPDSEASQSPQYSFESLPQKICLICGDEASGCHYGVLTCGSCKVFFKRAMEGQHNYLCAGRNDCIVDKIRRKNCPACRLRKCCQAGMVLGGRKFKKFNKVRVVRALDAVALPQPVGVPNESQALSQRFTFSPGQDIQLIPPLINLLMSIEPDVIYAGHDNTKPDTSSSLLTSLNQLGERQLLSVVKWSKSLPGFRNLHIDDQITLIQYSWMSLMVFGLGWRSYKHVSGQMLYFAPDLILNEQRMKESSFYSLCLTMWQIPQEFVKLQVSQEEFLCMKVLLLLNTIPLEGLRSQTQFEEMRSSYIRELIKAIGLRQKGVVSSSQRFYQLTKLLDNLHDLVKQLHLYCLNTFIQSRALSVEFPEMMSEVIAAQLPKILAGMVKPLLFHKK
# In short: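 Luciferase reporter in HEK293-PR-A-luc cells: 16 h compound treatment at 37C, ONE-Glo luminescence detection, DMSO as negative control and baseline.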
# [22] = TOX21_PR_LUC_Followup_Antagonist_viability: Viability Assessment in the Tox21 HEK293 Progesterone Receptor (PR) Antagonism Luciferase Follow-Up Assay (AID 2283940)
# In short: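 HEK293-PR-A-luc, 3,000 cells/well; 5 h at 37C/0% CO2; compound pin transfer; 16 h incubation; CellTiter-Glo ATP luminescence, signal loss = cytotoxicity.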
# [23] = TOX21_PR_LUC_Followup_Agonist_viability: Viability Assessment in the Tox21 HEK293 Progesterone Receptor (PR) Agonism Luciferase Follow-Up Assay (AID 2283941);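 also: loss of signal means cytotoxicity so actives lower viability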
# In short: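 Multiplexed viability endpoint of the PR agonist luciferase follow-up: HEK293-PR-A-luc cells treated 16 h at 37C, with viability scored as decrease in CellTiter-Glo ATP signal.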
compound,measurement,setting,value
CC1(C)CC(N)CC(C)(C)N1,outcome,[1],inactive
same,outcome,[2],inactive
same,outcome,[3],inactive
same,outcome,[4],inactive
same,outcome,[5],inactive
same,outcome,[6],inactive
same,outcome,[7],inactive
same,outcome,[8],inactive
C[N+]1(C)[C@@H]2CC(OC(=O)C(O)(c3cccs3)c3cccs3)C[C@H]1[C@@H]1O[C@@H]12 (stereo partly drawn),outcome,[1],inactive
same,outcome,[2],inactive
same,outcome,[3],inactive
same,outcome,[4],inactive
same,outcome,[5],inactive
same,outcome,[7],inactive
CC(C(=O)O)c1ccc(-c2ccccc2)c(F)c1 (stereo not drawn),outcome,[1],inactive
same,outcome,[2],inactive
same,outcome,[3],inactive
same,outcome,[4],inactive
same,outcome,[5],inactive
same,outcome,[6],inactive
same,outcome,[7],inactive
same,outcome,[9],inactive
same,outcome,[10],inactive
same,outcome,[11],inactive
O=C(c1ccc(F)cc1)C1CCN(CCn2c(=O)[nH]c3ccccc3c2=O)CC1,outcome,[1],inactive
same,outcome,[2],inactive
same,outcome,[3],inactive
same,outcome,[4],inactive
same,outcome,[5],inactive
same,outcome,[6],inactive
same,outcome,[7],inactive
same,AC50,[12],58.8 µM (active)
same,AC50,[13],37.9 µM (active)
same,AC50,[14],70 µM (active)
same,AC50,[15],58.4 µM (active)
same,AC50,[16],100 µM (active)
same,AC50,[17],127 µM (active)
same,outcome,[18],inactive
C[C@]12CCC(=O)C=C1CC[C@@H]1[C@@H]2CC[C@@]2(C)[C@H]1CC[C@]2(O)C(=O)CO,outcome,[1],inactive
same,outcome,[2],inactive
same,outcome,[3],inactive
same,outcome,[4],inactive
same,outcome,[5],inactive
same,outcome,[6],inactive
same,outcome,[7],inactive
same,outcome,[19],inactive
same,outcome,[20],inactive
same,outcome,[21],inactive
same,outcome,[22],inactive
same,outcome,[23],inactive
C=C[C@]1(C)C[C@@H](OC(=O)CSC(C)(C)CNC(=O)[C@H](N)C(C)C)[C@]2(C)[C@H](C)CC[C@]3(CCC(=O)[C@H]32)[C@@H](C)[C@@H]1O,outcome,[1],inactive
same,outcome,[2],inactive
same,outcome,[3],inactive
same,outcome,[4],inactive
same,outcome,[5],inactive
same,outcome,[6],inactive
same,outcome,[7],inactive
NC(=S)N/N=C/c1cccnc1,outcome,[1],inactive
same,outcome,[2],inactive
same,outcome,[3],inactive
same,outcome,[4],inactive
same,outcome,[5],inactive
same,outcome,[7],inactive
